Bioassay records from PubChem.
The list is a sample of the results.
aSyn 5UTR act = Activators working through SNCA 5'UTR binding (MLPCN); alpha-synuclein 5'UTR reporter, activators screen; activity score, % (tested at 7.5 µM), hits read low; 7.1% of 300,000 active; AID 1814; in the data active = activity score below about -60%
A number is an active result.

What do the screens show for `Cc1sc2ncnc(N=Nc3c(O)[nH]c4ccccc34)c2c1C`?
aSyn 5UTR act: -141

How did O=C(O)c1cccc(COc2ccc3c(c2)CCC3)c1 do in these assays?
aSyn 5UTR act: inactive

What do the screens show for `Brc1ccc(C2C3=C(Nc4ncnn42)c2ccccc2OC3c2ccncc2)cc1` (configuration not stated)?
aSyn 5UTR act: inactive

How did C(=C\c1ccccc1)/C=N/Nc1nc2ccccc2[nH]1 do in these assays?
aSyn 5UTR act: -275

How did COc1ccc(NC(=O)Nc2ccc(Br)cn2)cc1OC do in these assays?
aSyn 5UTR act: -69

What do the screens show for `O=C(NCCCc1ccccn1)C1CCC(=O)N(Cc2cccc(F)c2)C1` (configuration not stated)?
aSyn 5UTR act: -116.7

Results for CC(C)=CC(=O)Nc1nnc(C(C)C)s1 ?
aSyn 5UTR act: -119

What do the screens show for `CCOC(=O)COn1c(=O)c(-c2ccc(C)cc2)[n+]([O-])c2ccccc21`?
aSyn 5UTR act: -136

What do the screens show for `CCOC(=O)c1snc(-c2ccc(F)cc2)c1N`?
aSyn 5UTR act: -130.4

Results for Cc1nc(Nc2ccncc2)c2oc3ccccc3c2n1 ?
aSyn 5UTR act: -66

Results for O=C1c2sc3nc4ccccc4n3c2C(=O)N1c1ccccc1Cl ?
aSyn 5UTR act: -72.1

What do the screens show for `N#Cc1cc2ccc(N3CCOCC3)cc2cc1C#N`?
aSyn 5UTR act: -73

How did Cc1cccc(NC(=O)NCc2ccc3c(c2)OCO3)c1 do in these assays?
aSyn 5UTR act: -67.0

What do the screens show for `Clc1ccc(C2=NNC(=NCC3CCCO3)SC2)cc1` (configuration not stated)?
aSyn 5UTR act: -73

How did CCOc1ccc(-c2cc(C(=O)N3CCC(C)CC3)c3ccccc3n2)cc1 do in these assays?
aSyn 5UTR act: -128

What do the screens show for `COc1ccc(-n2nc3cc(C)c(N)c(Br)c3n2)cc1`?
aSyn 5UTR act: -89

What do the screens show for `C/C(=N/N=C/c1ccc(N(C)C)cc1)c1ccccc1`?
aSyn 5UTR act: -159.6

How did CCC(C)(C)c1nnc(NC(=O)c2ccc([N+](=O)[O-])cc2)s1 do in these assays?
aSyn 5UTR act: -149

How did O=C1NC(=O)/C(=C/c2ccc(O)cc2)S1 do in these assays?
aSyn 5UTR act: -91

Results for Cc1ccc(-c2csc(-c3c[nH]c4ccccc34)n2)c(C)c1 ?
aSyn 5UTR act: -92

Results for Cc1ccc(OCC(=O)NCc2ccccn2)c(Br)c1 ?
aSyn 5UTR act: -104

How did O=C(c1ccc(Cl)cc1)c1cnc(Nc2ccccc2Cl)s1 do in these assays?
aSyn 5UTR act: -156

How did O=C(/C=C/c1ccccc1O)c1ccc(Cl)cc1 do in these assays?
aSyn 5UTR act: -189

Results for S=c1[nH]nc(Cn2c(-c3ccccn3)nc3ccccc32)n1-c1ccc2c(c1)OCCO2 ?
aSyn 5UTR act: -75.3

What do the screens show for `CN1CCN(C(=O)c2cccc(COc3cc(Cl)ccc3Cl)c2)CC1`?
aSyn 5UTR act: -164

Results for COc1cccc(-c2cc(C(=O)NC3CCCC3)no2)c1 ?
aSyn 5UTR act: -115

What do the screens show for `Cc1ccc(C(=O)c2cc3ccccc3o2)cc1`?
aSyn 5UTR act: -170

Results for Cc1cccnc1CN1CCN(C(=O)CCc2nnc(CCc3ccccc3)o2)CC1 ?
aSyn 5UTR act: -72.0

Results for COc1ccc(/C=N/Nc2ccc(C(=O)O)cc2)c(OC)c1OC ?
aSyn 5UTR act: -118

Results for COc1ccc(/C(N)=N/OC(=O)c2ccc3c(c2)OCO3)cc1OC ?
aSyn 5UTR act: -87.1

Results for COc1ccc(-c2csc(NC(=O)c3ccoc3C)n2)cc1 ?
aSyn 5UTR act: -124.2

What do the screens show for `Cc1cccc(-c2nc(-c3ccncc3)no2)c1`?
aSyn 5UTR act: -68

What do the screens show for `CC(C)CN1C(=O)c2ccc(NC(=O)c3cccs3)cc2C1=O`?
aSyn 5UTR act: -129

How did CCc1ccc(Nc2nnc(SCC(=O)Nc3cccnc3Cl)s2)cc1 do in these assays?
aSyn 5UTR act: -64

Results for OCCN(Cc1ccccc1)CC(O)COc1ccc(-c2ccccc2)cc1 (configuration not stated) ?
aSyn 5UTR act: -96

How did CCc1ccc(NC(=O)Nc2ccc3c(c2)CCC3)cc1 do in these assays?
aSyn 5UTR act: -125

How did COc1ccc(OC)c(Nc2cc(C)nc3ccc(C)cc23)c1 do in these assays?
aSyn 5UTR act: inactive

What do the screens show for `NC(=O)c1cc(Br)cc(C2CCCCC2)c1O`?
aSyn 5UTR act: inactive

How did Cc1ccc(Cn2cccc(NC(=O)c3ccco3)c2=O)cc1 do in these assays?
aSyn 5UTR act: -78.5

Results for O=c1c(Cl)c(N2CCN(c3ccc(F)cc3)CC2)cnn1-c1nc2ccccc2s1 ?
aSyn 5UTR act: -112

How did Clc1cccc2sc(-c3nnc(-c4ccccc4)o3)c(Cl)c12 do in these assays?
aSyn 5UTR act: -137

How did Fc1ccc(/C=N/NC(=S)Nc2ccc(Cl)cc2)cc1F do in these assays?
aSyn 5UTR act: -132

What do the screens show for `O=C(O)c1ccc(NC(=S)NC(=O)c2ccc(-c3ccccc3)cc2)cc1`?
aSyn 5UTR act: -97

Results for CCCCCCCCCn1c2c(c(=N)c3c1CCC3)CCCC2 ?
aSyn 5UTR act: inactive

Results for CCOC(=O)c1cc2c(nc1NC(=S)NCc1ccccc1)CCCC2 ?
aSyn 5UTR act: -107

How did OC(COc1ccc(CNCCc2ccc(C(F)(F)F)cc2)cc1)CN1CCCCC1 (configuration not stated) do in these assays?
aSyn 5UTR act: inactive

Results for O=C(COc1ccc(Oc2ccccc2)cc1)NCc1cn2ccccc2n1 ?
aSyn 5UTR act: inactive

What do the screens show for `O=C(NC1CCCCCC1)C(=O)NC1CCCC1`?
aSyn 5UTR act: -67

Results for O=C(Nc1ccc(-c2nnco2)cc1)c1ccccc1 ?
aSyn 5UTR act: -78

Results for Cc1ccc(NC(=O)CNC(=O)c2ccccc2F)cc1Cl ?
aSyn 5UTR act: -69.2

What do the screens show for `Oc1ccccc1OCc1nc2ccccc2s1`?
aSyn 5UTR act: -113

Results for Cc1cnc(C(=O)Nc2ccc(N3CCCCC3)cc2)cn1 ?
aSyn 5UTR act: -135

Results for C=CCc1ccc(OCc2ccc(C(=O)O)o2)c(OC)c1 ?
aSyn 5UTR act: -121

How did Cc1ccc(CS(=O)(=O)c2ncc(Cl)c(C(=O)Nc3ccc(OC(F)F)cc3)n2)cc1 do in these assays?
aSyn 5UTR act: inactive

How did CNC(=O)c1cc2c(ccc3ccccc32)o1 do in these assays?
aSyn 5UTR act: -60

What do the screens show for `CCOc1cc(/C=C2/SC(=S)N(C)C2=O)ccc1Oc1ccc([N+](=O)[O-])cc1[N+](=O)[O-]`?
aSyn 5UTR act: -62

Results for C[n+]1cn(/N=C/c2ccccc2)c2ccccc21 ?
aSyn 5UTR act: -87

What do the screens show for `O=c1c2ccccc2nc2c3ccccc3c(NCc3ccco3)nn12`?
aSyn 5UTR act: -81.5

How did Oc1ccc(N=Nc2c(O)ccc3ccccc23)cc1 do in these assays?
aSyn 5UTR act: -98

How did Cc1c(C(=O)Oc2cccc3ccccc23)cnn1-c1ccccc1 do in these assays?
aSyn 5UTR act: -65.2

Results for CC1=NN(C(N)=S)C(=O)C1N=Nc1cccc([N+](=O)[O-])c1 (configuration not stated) ?
aSyn 5UTR act: -121

What do the screens show for `Nc1ccc(-c2nc3ccccc3s2)cn1`?
aSyn 5UTR act: -110

Results for Clc1nnc(NN=C2CCCC2)c2ccccc12 ?
aSyn 5UTR act: -193.6

How did O=[N+]([O-])c1ccc(N=Nc2c(O)[nH]c3ccc(F)cc23)cc1 do in these assays?
aSyn 5UTR act: -82.0

How did CCOc1cccc(C(=O)Nc2nccs2)c1 do in these assays?
aSyn 5UTR act: -172.7

How did CCCC(=O)c1ccc(N2CCCCC2)c(F)c1 do in these assays?
aSyn 5UTR act: -126.1

How did O=C(COc1ccc(Cl)cc1Cl)NCc1ccco1 do in these assays?
aSyn 5UTR act: -64

What do the screens show for `c1ccc(-n2ncc3c(NCc4cccs4)ncnc32)cc1`?
aSyn 5UTR act: -161.6
